Screening results deposited in PubChem BioAssay by National Center for Advancing Translational Sciences (NCATS).
Hits are enriched below; roughly 8.5% of the tested compounds scored in any of these assays.
JMJD2E inh: qHTS Assay for Inhibitors of Human Jumonji Domain Containing 2E (JMJD2E). 1.6% of 230,000 active. JMJD2E catalytic domain, FDH-coupled NADH fluorescence (FDH is formaldehyde dehydrogenase). Potency, µM (doses to about 57.1 µM), for the others: at the highest dose activity change, negative = inhibition, usual class: inhibitors;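 note: potency is the fitted concentration of half-maximal effect; 0% = wells with enzyme and -100% = buffer wells without enzyme; nearly all actives have a fitted effect of over 50% in size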
FBPA coupling cs: qHTS Assay for Inhibitors of Fructose-1,6-bisphosphate Aldolase from Giardia Lamblia: Coupling assay counterscreen; coupling enzyme system counterscreen, AmpLite Red fluorescence; activity change, negative = inhibition, % at 58.2 µM, hits read low; 0.67% of 290,000 active; AID 2472, 2010; in the data active = activity change below about -30%
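First, compound is pin-transferred into glyceraldehyde-3-phosphate coupling-enzyme reagent at 57.5 uM final and held 10 min at RT. Next, substrate, coupling system and AmpLite Red are added. After 20 min RT, fluorescence (525/598 nm) is read.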
GoLoco inh red: qHTS Assay for Inhibitors of RGS12 GoLoco Motif Activity (Red Fluorophore). Guanine nucleotide-binding protein G(i) subunit alpha-1 (Homo sapiens), P63096. Gai1:RGS12 GoLoco peptide FP, rhodamine, 10 min. Potency, µM (series often up to 61.6 µM), for inactives: at the highest dose activity, negative = inhibition, actives largely listed as inhibitors. 0.44% of 230,000 active; active = well fitted inhibition curve with a large enough effect, not every such curve was filed as active; inactive = no such curve, though single readings can be large or run the other way; note: potency is the fitted concentration of half-maximal effect; nearly all actives have a fitted effect of over 30% in size
Sfp PPTase inh: qHTS Assay for Inhibitors of Bacillus subtilis Sfp phosphopantetheinyl transferase (PPTase) | AID 1490, 2009 | 3.5% of 310,000 active | Biochemical Sfp PPTase activity, qHTS | Potency, µM, inactives show largest response in the series, negative = inhibition, usual class: inhibitors; active = well fitted curve in the direction sought with a large enough effect; inconclusive = small, poorly fitted or top-dose-only effect, or another doubt; inactive = no such curve, though single readings can be large; an effect the other way counts as inactive or inconclusive;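 note: the enzyme is Sfp with the accession as filed and its product quenches rhodamine fluorescence; potency is the fitted concentration of half-maximal effect; 0% = enzyme reaction without inhibitor and -100% = no enzyme wells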
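Reaction rates are the 30-min fluorescence difference (ex 525, em 598 nm) in wells containing 15 nM Sfp, 5 uM rhodamine-CoA and 12.5 uM BHQ-2-YbbR at pH 7.6 with 10 mM MgCl2.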
ALDH1A1 inh: qHTS Assay for Inhibitors of Aldehyde Dehydrogenase 1 (ALDH1A1) | Aldehyde dehydrogenase 1A1 (Homo sapiens), P00352 | Purified ALDH1A1, NADH fluorescence, propionaldehyde substrate | Potency, µM (doses to about 75.3 µM), for inactives: top-dose activity, negative = inhibition, most hits filed as inhibitors | 7.3% of 220,000 active | AID 1030, 2008;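 note: potency is the fitted concentration of half-maximal effect; plate controls were no enzyme wells and a reference inhibitor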
NPSR antagonist: qHTS Assay for Antagonists of the Neuropeptide S Receptor: cAMP Signal Transduction | Q6W5P4 | CHO-NPSR cells, cAMP TR-FRET, antagonist mode | Potency, µM (top dose mostly 38.3 µM), without a hit: at the top dose activity change, negative = inhibition, most hits filed as inhibitors | 1% of 220,000 active | AID 1461, 2008; active = well fitted curve in the direction sought with a large enough effect; inconclusive = small, poorly fitted or top-dose-only effect, or another doubt; inactive = no such curve, though single readings can be large; an effect the other way counts as inactive or inconclusive; note: potency is the fitted concentration of half-maximal effect; nearly all actives have a fitted effect of over 50% in size
Target sequence (Q6W5P4 whole entry, looked up): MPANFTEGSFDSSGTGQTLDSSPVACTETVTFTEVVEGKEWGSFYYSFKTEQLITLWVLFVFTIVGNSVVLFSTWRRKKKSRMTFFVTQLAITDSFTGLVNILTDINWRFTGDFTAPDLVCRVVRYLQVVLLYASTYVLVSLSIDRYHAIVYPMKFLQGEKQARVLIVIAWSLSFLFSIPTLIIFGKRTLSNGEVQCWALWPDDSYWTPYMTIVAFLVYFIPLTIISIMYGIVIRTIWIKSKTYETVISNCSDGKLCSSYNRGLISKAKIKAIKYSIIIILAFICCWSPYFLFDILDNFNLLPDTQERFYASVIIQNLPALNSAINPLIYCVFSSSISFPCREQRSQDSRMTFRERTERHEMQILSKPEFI
The depositor's hits bear a star; ? = inconclusive; / = not tested or not shown; [ ] = another dose, or the depositor's remark. Unless noted, calls come from the whole dose curve; as a rule, active = well fitted inhibition curve with a large enough effect (not every such curve was filed as active); inconclusive = small, poorly fitted or top-dose-only effect, or another doubt; inactive = no such curve, though single readings can be large or run the other way. Unless noted, % is set by controls: 0 for no effect and ±100 for the full control effect.

SMILES	JMJD2E inh	FBPA coupling cs	GoLoco inh red	Sfp PPTase inh	ALDH1A1 inh	NPSR antagonist
CCC/C=C(\CCC)C(NS(=O)(=O)c1ccccc1)c1ccc(C(F)(F)F)cc1 (stereo unspecified)	-8%	-7	7%	27%	-2%	/
Cn1c(-c2ccc(F)cc2)cnc1NCc1cccc(F)c1	?	/	135%	?	6.3µM*	-10%[46.1 µM]
O=S(=O)(c1cccc(S(=O)(=O)N2CCCC2)c1)c1cccc(S(=O)(=O)N2CCCC2)c1	-4%	4	2%	8%	?	-17%[46.1 µM]
C/C=C\C=C/C(=O)Nc1cccc(C2=NOC3(C2)C[C@H](C(N)=O)N(C(=O)CC)C3)c1 (stereo partly specified)	8%	-9	-27%	13µM*	/	35%
O=C(Nc1ccc2c(c1)OCO2)c1c[nH]c(=O)n(-c2ccc(F)cc2)c1=O	/	0	/	-3%	/	/
O=C(NC(=S)Nc1ccccc1[N+](=O)[O-])c1ccccc1	0%	-5	4%	28µM*	/	-27%
N[C@@H](Cc1cc(-c2ccc(Cl)cc2Cl)cc(CP(=O)(O)O)c1O)C(=O)O	4%	19	-21%	?	?	/
CC(=O)Nc1ccc(NC(=O)C2CCC(N3C(=O)C4C5C=CC(C6CC56)C4C3=O)CC2)cc1 (stereo unspecified)	/	-1	/	12%	/	/
CC(C)NC(=O)c1onc(CSc2ccc(F)c(F)c2)c1C(=O)O	?	3	2%	79µM*	22µM*	0%[46.1 µM]
COc1cc(C(=S)N2CCOCC2)cc(OC)c1OS(=O)(=O)c1ccc(C)cc1	/	-3	/	56µM*	/	/
CC(/C=C/C=C/c1ccccc1)=N/NC(=O)c1ccc2c(c1)OCCO2	-20%	2	10%	10%	-11%	-11%
C/C(=N\NC(=O)Cc1ccc(Cl)cc1)c1cccc(NC(=O)c2cccnc2)c1	/	/	/	6%	/	/
COc1ccc(-c2cc(=O)n(CCC#N)[nH]2)cc1	1.8µM*	-3	8%	6%	11%	11%
Cc1ccc2[nH]c(=O)c(CNS(=O)(=O)c3ccccc3)c(-c3ccccc3)c2c1	?	0	1%	8%	?	-2%
